Sampled rows, rich in hits. Any-hit rate of the full collection: about 12%.
HP1b binding inh: HTS for Inhibitors of HP1-beta Chromodomain Interactions with Methylated Histone Tails; Potency, µM (titrated, usually from 114 µM), for the others: at the top dose activity change, negative = inhibition, usual class: inhibitors; AID 540317, 2011; 0.56% of 390,000 active; AlphaScreen HP1-beta / biotin-H3K9me3 peptide binding; note: nearly all actives have a fitted effect of over 70% in size
Target sequence (P83916 whole entry, looked up): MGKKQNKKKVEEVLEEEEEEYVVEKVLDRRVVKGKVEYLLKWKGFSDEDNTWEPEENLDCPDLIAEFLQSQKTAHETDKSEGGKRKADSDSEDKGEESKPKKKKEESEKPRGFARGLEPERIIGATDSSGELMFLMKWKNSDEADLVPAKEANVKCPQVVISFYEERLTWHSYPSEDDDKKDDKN
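AlphaScreen: HP1-beta (50 nM) preformed 30 min with biotin-H3(1-18)K9me3 peptide (50 nM) in PBS pH 7.4, 0.01% Tween-20. Compound added for 30 min at RT, then streptavidin donor/nickel chelate acceptor beads (10 ug/mL) for 30 min.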
BAZ2B block: qHTS Assay for Inhibitors of BAZ2B. Bromodomain adjacent to zinc finger domain protein 2B (Homo sapiens), Q9UIF8. 4.4% of 360,000 active. Potency, µM (titrated, usually from 114 µM), without a hit: at the highest dose activity change, negative = inhibition, actives largely listed as inhibitors. AlphaScreen BAZ2B-H3K14Ac peptide displacement; note: % is set by controls: 0 for no effect and ±100 for the full control effect; nearly all actives have a fitted effect of over 60% in size
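Multi-concentration screen (max 110 uM) measuring displacement of acetylated histone H3 peptide from BAZ2B by AlphaScreen, using 50 nM protein, 50 nM peptide and 10 ug/mL streptavidin donor plus Ni-chelate acceptor beads.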
G9a block: qHTS Assay for Inhibitors of Histone Lysine Methyltransferase G9a; Histone-lysine N-methyltransferase EHMT2 (Homo sapiens), Q96KQ7; G9a H3K9 monomethylation, AlphaScreen, 2 h; Potency, µM (series often up to 102 µM), for inactives: top-dose activity, negative = inhibition, usual class: inhibitors; 8.8% of 350,000 active; AID 504332, 2011; note: % is set by controls: 0 for no effect and ±100 for the full control effect; nearly all actives have a fitted effect of over 75% in size
Target sequence (Q96KQ7 913-1193 limits assumed): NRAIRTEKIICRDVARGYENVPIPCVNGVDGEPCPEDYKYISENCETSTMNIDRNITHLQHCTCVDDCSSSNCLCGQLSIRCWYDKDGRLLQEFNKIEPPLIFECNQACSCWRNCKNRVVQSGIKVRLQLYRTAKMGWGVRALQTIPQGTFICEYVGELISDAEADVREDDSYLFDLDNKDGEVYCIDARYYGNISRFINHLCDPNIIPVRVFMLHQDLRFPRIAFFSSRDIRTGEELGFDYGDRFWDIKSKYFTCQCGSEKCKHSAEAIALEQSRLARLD
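Chemiluminescent proximity detection of H3K9 monomethylation, read after 10 min bead incubation in the dark. Reaction: 20 nM G9a, 500 nM biotin-H3K9 peptide, 20 uM SAM cofactor, 2 h, room temperature, following 15 min enzyme-compound preincubation.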
Sfp inh: qHTS Assay for Inhibitors of Bacillus subtilis Sfp phosphopantetheinyl transferase (PPTase); 4'-phosphopantetheinyl transferase ffp (Bacillus subtilis), Q9F4F7; Biochemical Sfp PPTase activity, qHTS; Potency, µM, for inactives: largest response in the series, negative = inhibition, actives largely listed as inhibitors; 3.5% of 310,000 active;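 note: the enzyme is Sfp with the accession as filed and its product quenches rhodamine fluorescence; 0% = enzyme reaction without inhibitor and -100% = no enzyme wells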
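Reaction rates are the 30-min fluorescence difference (ex 525, em 598 nm) in wells containing 15 nM Sfp, 5 uM rhodamine-CoA and 12.5 uM BHQ-2-YbbR at pH 7.6 with 10 mM MgCl2.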
JMJD2A Tudor inh: qHTS Assay for Inhibitors of JMJD2A-Tudor Domain. Lysine-specific demethylase 4A (Homo sapiens), O75164. AlphaScreen JMJD2A-Tudor / H3K4me3 peptide binding. Potency, µM (top dose mostly 114 µM), inactives show at the highest dose activity change, negative = inhibition, most hits filed as inhibitors. 4.4% of 390,000 active. AID 504339, 2011; note: % is set by controls: 0 for no effect and ±100 for the full control effect; nearly all actives have a fitted effect of over 50% in size
L3MBTL1 inh: qHTS Assay for the Inhibitors of L3MBTL1 | 0.66% of 230,000 active | AID 485360, 2010 | Lethal(3)malignant brain tumor-like protein 1 (Homo sapiens), Q9Y468 | AlphaScreen L3MBTL1–H3K9me1 peptide binding | Potency, µM (top dose mostly 57.1 µM), inactives show at the highest dose activity, negative = inhibition, hits mostly inhibitors; note: % is set by controls: 0 for no effect and ±100 for the full control effect; nearly all actives have a fitted effect of over 60% in size
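AlphaScreen proximity signal between nickel-chelate acceptor and streptavidin donor beads (final 10 ug/mL) reports binding of 50 nM L3MBTL1 to 75 nM biotin-H3 K9me1 peptide; complex incubated with compounds 30 min at room temperature; cefsulodin titration as control.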
* hit, by the source's call; [ ] = remark or other dose. Calls come from the whole dose curve; as a rule, active = well fitted curve in the direction sought with a large enough effect; inconclusive = small, poorly fitted or top-dose-only effect, or another doubt; inactive = no such curve, though single readings can be large; an effect the other way counts as inactive or inconclusive. Potency is the fitted concentration of half-maximal effect.

CCOC(=O)CSc1nc2ccc(NC(=O)c3ccc(F)cc3)cc2s1 was read as HP1b binding inh 39.3%, BAZ2B block inconclusive, G9a block -34.0%[59 µM] and JMJD2A Tudor inh -5.6%.
O=C(CSc1nc2ccccc2c(=O)n1CCC(=O)N1CCN(c2ccccc2)CC1)NCC1CCCO1 (configuration not stated) was read as HP1b binding inh -2.6%, BAZ2B block -23.6%, G9a block -13.3%[59 µM], Sfp inh 0.4% and JMJD2A Tudor inh 56.2µM*.
For O=[N+]([O-])c1cccc(-c2ccc(/C=N/Nc3nc(N4CCCCC4)nc(N4CCCCC4)n3)o2)c1 the results were HP1b binding inh -1.2%, BAZ2B block inconclusive, G9a block -22.8%, Sfp inh 5.9%, JMJD2A Tudor inh inconclusive and L3MBTL1 inh inconclusive.
Screening O=C(Nc1ccccc1)c1cnc2n(c1=O)CCS2 returned HP1b binding inh 44.5%, BAZ2B block 8.8%, G9a block 50.1µM*, Sfp inh 3.7%, JMJD2A Tudor inh -6.9% and L3MBTL1 inh inconclusive.
`COC(=O)c1ccc(NC(=O)Cc2coc3cc(C)ccc23)cc1` gave HP1b binding inh 44.1%, BAZ2B block -9.5%, G9a block 8.0%[59 µM] and JMJD2A Tudor inh -14.2%.
`C[C@H]1CN(C2CCCCC2)C(=O)[C@@H]1CC(=O)NCc1ccccc1` gave HP1b binding inh 30.3%, BAZ2B block -2.3%, G9a block inconclusive, Sfp inh 11.4%, JMJD2A Tudor inh -9.7% and L3MBTL1 inh 9.6%.
Screening CCOC(=O)c1ccc(N/N=C/c2cc(Br)cc([N+](=O)[O-])c2O)cc1 returned HP1b binding inh inconclusive, BAZ2B block inconclusive, G9a block 0.562µM*, Sfp inh 17.9%, JMJD2A Tudor inh 10µM* and L3MBTL1 inh inconclusive.
For Cc1ccc(C(C)C)c(OCC(=O)N2CCC(c3nc4ccccc4o3)CC2)c1 the results were HP1b binding inh 82.9%, BAZ2B block -17.9%, G9a block 31.1%[59 µM] and JMJD2A Tudor inh 11.3%.
Screening S=c1[nH]nc(-c2ccccc2)o1 returned HP1b binding inh 13.8%, BAZ2B block 79.4µM*, G9a block inconclusive, Sfp inh 8.4%, JMJD2A Tudor inh -25.3%[11.4 µM] and L3MBTL1 inh -3.6%.
Screening O=[N+]([O-])c1ccc(S(=O)(=O)N2CCN(C3CCN(Cc4ccccc4)CC3)CC2)cc1 returned HP1b binding inh 50.1µM*, BAZ2B block 28.2µM*, G9a block 31.6µM*, Sfp inh -44.8% and JMJD2A Tudor inh 1.78µM*.
Screening C=CCn1c(NC(=O)c2ccccc2Cl)c(C#N)c2nc3ccccc3nc21 returned HP1b binding inh 39.6%, BAZ2B block 10.3%, G9a block 12.2%[59 µM], Sfp inh 79.4µM*, JMJD2A Tudor inh -22.8% and L3MBTL1 inh inconclusive.
For CCN1CCc2c(sc(NC(=S)NC(=O)c3ccccc3)c2C#N)C1 the results were HP1b binding inh inconclusive, BAZ2B block inconclusive, G9a block 16.6%[0.0925 µM], Sfp inh 56.2µM*, JMJD2A Tudor inh 50.1µM* and L3MBTL1 inh -8.2%.
`Cc1ccc(S(=O)(=O)NCCc2cn3ccsc3n2)cc1` gave HP1b binding inh 14.9%[57 µM], BAZ2B block 4.0%, G9a block 8.5%[59 µM] and JMJD2A Tudor inh -5.5%.
Screening CC(C)CCN1C(=O)c2ccc(C(=O)Nc3cc(C(=O)O)cc(C(=O)O)c3)cc2C1=O returned HP1b binding inh 27.1%, BAZ2B block -19.7%, G9a block -0.5%, Sfp inh 10.7%, JMJD2A Tudor inh -4.9% and L3MBTL1 inh -3.2%.
Screening N#CC1(NC(=O)COc2ccc(S(=O)(=O)N3CCCC3)cc2[N+](=O)[O-])CCCCC1 returned HP1b binding inh 0.9%, BAZ2B block -23.1%, G9a block 14.1µM*, JMJD2A Tudor inh -14.4% and L3MBTL1 inh 4.0%.
`COc1ccc(NC(=O)CC(C)CC(=O)NCc2ccccc2)c(OC)c1` (configuration not stated) gave HP1b binding inh 29.4%, BAZ2B block 0.6%, G9a block 20.1%, Sfp inh 11.7%, JMJD2A Tudor inh -12.5% and L3MBTL1 inh -0.8%.
For CN(C)c1ccc(NC(=O)c2cn(-c3ccccc3)nc2-c2cccs2)cc1 the results were HP1b binding inh inconclusive, BAZ2B block 35.5µM*, G9a block 10µM*, Sfp inh -5.3% and JMJD2A Tudor inh 14.1µM*.
`O=C(Cn1ccn(-c2ccc(F)c(F)c2)c(=O)c1=O)c1ccc(F)cc1` gave HP1b binding inh -2.3%, BAZ2B block inconclusive, G9a block -34.6%[59 µM] and JMJD2A Tudor inh -23.4%.
O=C(/C=C/c1ccc(-c2ccccc2[N+](=O)[O-])o1)c1ccco1 was read as HP1b binding inh 39.8µM*, BAZ2B block 39.8µM*, G9a block 14.1µM*, Sfp inh inconclusive, JMJD2A Tudor inh 17.8µM* and L3MBTL1 inh inconclusive.
`COC(=O)c1ccccc1NC(=O)c1cn2c3c(ccc(Cl)c3c1=O)OC(C)C2` (configuration not stated) gave HP1b binding inh 26.2%, BAZ2B block 3.5%, G9a block -1.3%[59 µM] and JMJD2A Tudor inh -1.7%.
Screening COc1ccnc(CSC(N)=Nc2ccccc2OC)c1 returned HP1b binding inh 7.1%, BAZ2B block inconclusive, G9a block 8.91µM*, Sfp inh 31.6µM*, JMJD2A Tudor inh 44.7µM* and L3MBTL1 inh -5.5%.
Cc1ccc(-c2nc(-c3cc4cc(Cl)ccc4oc3=O)sc2C)cc1 was read as HP1b binding inh 42.8%[57 µM] and JMJD2A Tudor inh 15.4%[57.1 µM].
For N#Cc1c(NC(=S)NC(=O)c2ccccc2)sc2c1CCC2 the results were HP1b binding inh -3.1%, BAZ2B block -30.7%, G9a block 2.82µM*, Sfp inh 22.4µM*, JMJD2A Tudor inh 44.7µM* and L3MBTL1 inh -3.1%.
Screening Cc1ccc(C(NC(=O)N2CCOCC2)C(Cl)Cl)cc1F (configuration not stated) returned HP1b binding inh 2.0%, BAZ2B block -1.8%, G9a block 44.7µM*, Sfp inh 15.8%, JMJD2A Tudor inh -6.2% and L3MBTL1 inh 0.5%.
`O=C1CCc2cccc(O)c2N1` gave HP1b binding inh -27.2% and JMJD2A Tudor inh 79.4µM*.
For S=c1[nH]nc(Cc2cccc3ccccc23)o1 the results were HP1b binding inh 19.5%, BAZ2B block -24.7%, G9a block 2.24µM*, Sfp inh 12.0%, JMJD2A Tudor inh 79.4µM* and L3MBTL1 inh 11.3%.
For O=C(CNCCc1ccccc1)Nc1ccc(C(=O)N2CCCCC2)cc1 the results were HP1b binding inh inconclusive, BAZ2B block 39.8µM*, G9a block 11.2µM*, Sfp inh -17.4% and JMJD2A Tudor inh 22.4µM*.
`Cc1c(C(=O)NC2CCS(=O)(=O)C2)oc2ccccc12` (configuration not stated) gave HP1b binding inh 51.1%, BAZ2B block 23.5%, G9a block 44.7µM*, Sfp inh 14.9% and JMJD2A Tudor inh -2.5%.
